Laboratory results from PubChem BioAssay (EPA / NIEHS).
Some structures have more than one record in an assay (separate samples or runs), and their calls can disagree. Activity calls are given as the source filed them. How the source made its calls: active means hit-call score of the fitted dose curve at least 0.9, where 1 is the maximum; inactive means score below 0.9.

These compounds were tested on Tissue plasminogen activator (tPA), PLAT (gene 5327) (assay: BSK_BE3C_tPA: BioMAP Diversity Plus: BE3C Assay for Tissue plasminogen activator (tPA) Biomarker Activity (AID 2283041;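 on outcome: tPA level quantified by ELISA one day after compound addition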)). Conditions: primary human bronchial epithelial cells; actives raise or lower the signal.
Summary of the method: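 Bidirectional curve fitting relative to DMSO defined activity, with tPA detected by ELISA in chemically treated human bronchial epithelial primary cells at 24 hours.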

SMILES	outcome	AC50
C=C(C)C(N)=O	inactive	
c1ccc2c(c1)-c1ccc3ccc4cccc5cc-2c1c3c45	inactive	
O=C(O)C(F)(F)C(F)(F)C(F)(F)C(F)(F)C(F)(F)C(F)(F)C(F)(F)C(F)F	inactive	
C[C@]12CC[C@@H]3c4ccc(O)cc4CC[C@H]3[C@@H]1CC[C@@H]2O	inactive	
CCCCCCCCCC(=O)OCC		20 µM (active)
Nc1ccc(N)c([N+](=O)[O-])c1	inactive	
CCCCN(CCO)CCO	inactive	
CC(=O)OC(C)(C)C1CC=C(C)CC1 (centres undefined)		27.7 µM (active)
CC1=CC(C)C(C=O)C(C)C1 (centres undefined) (tested in a mixture with another compound)	inactive	
CCC(=O)OCC=Cc1ccccc1	inactive	
CC=CC(=O)C1=C(C)C=CCC1(C)C	inactive	
CC(=O)CCC=C(C)CCC=C(C)C	inactive	
CCCCCCCC1CCCC1=O (centres undefined)		33.4 µM (active)
O=S1(=O)CC(Cl)(Cl)C(Cl)(Cl)C1		0.964 µM (active)
CCCCCCCCCCCCS	inactive	
CC(=O)OCC=C(C)CCC=C(C)CCC=C(C)C		3.97 µM (active)
OCC(F)(OC(F)(F)C(F)(OC(F)(F)C(F)(F)C(F)(F)F)C(F)(F)F)C(F)(F)F (centres undefined)	inactive	
CC1(C)[C@H](C=C(Cl)Cl)[C@H]1C(=O)OCc1cccc(Oc2ccccc2)c1	inactive	
CCOC(=O)C=Cc1ccccc1	inactive	
O=C(O)C(F)(F)OC(F)(F)C(F)(F)OC(F)(F)C(F)(F)C(F)(F)C(F)(F)F	inactive	12.4 µM (active)
CC(C)(C)c1cccc(O)c1	inactive	
CC(C)Cc1ccc(C(C)C(=O)O)cc1 (centres undefined)	inactive	

Each compound was assayed on Interleukin-8 (IL8), CXCL8 (gene 3576) (assay: BSK_CASM3C_IL8: BioMAP Diversity Plus: CASM3C Assay for Interleukin-8 (IL8) Biomarker Activity (AID 2283042;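 further: IL-8 protein level quantified by ELISA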)). Conditions: primary human coronary artery smooth muscle cells; actives raise or lower the signal.

SMILES	outcome	AC50
C=C(C)C(N)=O	inactive	
c1ccc2c(c1)-c1ccc3ccc4cccc5cc-2c1c3c45	inactive	
O=C(O)C(F)(F)C(F)(F)C(F)(F)C(F)(F)C(F)(F)C(F)(F)C(F)(F)C(F)F	inactive	
C[C@]12CC[C@@H]3c4ccc(O)cc4CC[C@H]3[C@@H]1CC[C@@H]2O	inactive	
CCCCCCCCCC(=O)OCC		37 µM (active)
Nc1ccc(N)c([N+](=O)[O-])c1	inactive	
CCCCN(CCO)CCO	inactive	
CC(=O)OC(C)(C)C1CC=C(C)CC1 (centres undefined)	inactive	
CC1=CC(C)C(C=O)C(C)C1 (centres undefined) (tested in a mixture with another compound)	inactive	
CCC(=O)OCC=Cc1ccccc1	inactive	
CC=CC(=O)C1=C(C)C=CCC1(C)C	inactive	
CC(=O)CCC=C(C)CCC=C(C)C	inactive	
CCCCCCCC1CCCC1=O (centres undefined)	inactive	
O=S1(=O)CC(Cl)(Cl)C(Cl)(Cl)C1		1.3 µM (active)
CCCCCCCCCCCCS	inactive	
CC(=O)OCC=C(C)CCC=C(C)CCC=C(C)C	inactive	
OCC(F)(OC(F)(F)C(F)(OC(F)(F)C(F)(F)C(F)(F)F)C(F)(F)F)C(F)(F)F (centres undefined)	inactive	
CC1(C)[C@H](C=C(Cl)Cl)[C@H]1C(=O)OCc1cccc(Oc2ccccc2)c1	inactive	
CCOC(=O)C=Cc1ccccc1	inactive	
O=C(O)C(F)(F)OC(F)(F)C(F)(F)OC(F)(F)C(F)(F)C(F)(F)C(F)(F)F	inactive	
CC(C)(C)c1cccc(O)c1	inactive	
CC(C)Cc1ccc(C(C)C(=O)O)cc1 (centres undefined)	inactive	

What follows are compounds tested on Human Leukocyte Antigen - DR isotype (HLADR), HLA-DRA (gene 3122) (assay: BSK_CASM3C_HLADR: BioMAP Diversity Plus: CASM3C Assay for Human Leukocyte Antigen - DR isotype (HLADR) Biomarker Activity (AID 2283043;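 further: cell-surface HLA-DR protein level quantified by ELISA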)). Conditions: primary human coronary artery smooth muscle cells; actives raise or lower the signal.

SMILES	outcome	AC50
C=C(C)C(N)=O	inactive	
c1ccc2c(c1)-c1ccc3ccc4cccc5cc-2c1c3c45	inactive	
O=C(O)C(F)(F)C(F)(F)C(F)(F)C(F)(F)C(F)(F)C(F)(F)C(F)(F)C(F)F	inactive	
C[C@]12CC[C@@H]3c4ccc(O)cc4CC[C@H]3[C@@H]1CC[C@@H]2O	inactive	
CCCCCCCCCC(=O)OCC		32.5 µM (active)
Nc1ccc(N)c([N+](=O)[O-])c1	inactive	
CCCCN(CCO)CCO	inactive	
CC(=O)OC(C)(C)C1CC=C(C)CC1 (centres undefined)		31.5 µM (active)
CC1=CC(C)C(C=O)C(C)C1 (centres undefined) (tested in a mixture with another compound)	inactive	
CCC(=O)OCC=Cc1ccccc1	inactive	
CC=CC(=O)C1=C(C)C=CCC1(C)C	inactive	
CC(=O)CCC=C(C)CCC=C(C)C	inactive	
CCCCCCCC1CCCC1=O (centres undefined)		35.2 µM (active)
O=S1(=O)CC(Cl)(Cl)C(Cl)(Cl)C1		0.421 µM (active)
CCCCCCCCCCCCS		33.8 µM (active)
CC(=O)OCC=C(C)CCC=C(C)CCC=C(C)C	inactive	
OCC(F)(OC(F)(F)C(F)(OC(F)(F)C(F)(F)C(F)(F)F)C(F)(F)F)C(F)(F)F (centres undefined)	inactive	
CC1(C)[C@H](C=C(Cl)Cl)[C@H]1C(=O)OCc1cccc(Oc2ccccc2)c1	inactive	
CCOC(=O)C=Cc1ccccc1	inactive	
O=C(O)C(F)(F)OC(F)(F)C(F)(F)OC(F)(F)C(F)(F)C(F)(F)C(F)(F)F	inactive	
CC(C)(C)c1cccc(O)c1	inactive	
CC(C)Cc1ccc(C(C)C(=O)O)cc1 (centres undefined)	inactive	

The compounds below were run on Macrophage colony-stimulating factor (MCSF), CSF1 (gene 1435) (assay: BSK_CASM3C_MCSF: BioMAP Diversity Plus: CASM3C Assay for Macrophage colony-stimulating factor (MCSF) Biomarker Activity (AID 2283044;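 further: M-CSF protein amount quantified by ELISA after 24 h exposure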)). Conditions: primary human coronary artery smooth muscle cells; actives raise or lower the signal.

SMILES	outcome	AC50
C=C(C)C(N)=O	inactive	
c1ccc2c(c1)-c1ccc3ccc4cccc5cc-2c1c3c45	inactive	
O=C(O)C(F)(F)C(F)(F)C(F)(F)C(F)(F)C(F)(F)C(F)(F)C(F)(F)C(F)F	inactive	
C[C@]12CC[C@@H]3c4ccc(O)cc4CC[C@H]3[C@@H]1CC[C@@H]2O		3.24 µM (active)
CCCCCCCCCC(=O)OCC		31.4 µM (active)
Nc1ccc(N)c([N+](=O)[O-])c1	inactive	
CCCCN(CCO)CCO	inactive	
CC(=O)OC(C)(C)C1CC=C(C)CC1 (centres undefined)		35.3 µM (active)
CC1=CC(C)C(C=O)C(C)C1 (centres undefined) (tested in a mixture with another compound)	inactive	
CCC(=O)OCC=Cc1ccccc1	inactive	
CC=CC(=O)C1=C(C)C=CCC1(C)C	inactive	
CC(=O)CCC=C(C)CCC=C(C)C	inactive	
CCCCCCCC1CCCC1=O (centres undefined)		31.9 µM (active)
O=S1(=O)CC(Cl)(Cl)C(Cl)(Cl)C1		0.908 µM (active)
CCCCCCCCCCCCS	inactive	
CC(=O)OCC=C(C)CCC=C(C)CCC=C(C)C	inactive	
OCC(F)(OC(F)(F)C(F)(OC(F)(F)C(F)(F)C(F)(F)F)C(F)(F)F)C(F)(F)F (centres undefined)	inactive	
CC1(C)[C@H](C=C(Cl)Cl)[C@H]1C(=O)OCc1cccc(Oc2ccccc2)c1	inactive	
CCOC(=O)C=Cc1ccccc1	inactive	
O=C(O)C(F)(F)OC(F)(F)C(F)(F)OC(F)(F)C(F)(F)C(F)(F)C(F)(F)F	inactive	
CC(C)(C)c1cccc(O)c1	inactive	
CC(C)Cc1ccc(C(C)C(=O)O)cc1 (centres undefined)	inactive	
